Shiga toxin inh: inhibitors of Shiga toxin in Vero cells. Vero cells, Shiga toxin protein synthesis inhibition reporter. inhibition, % at 38.7 µM. 9.2% of 290,000 active; in the data active means inhibition mostly above about 28%, no sharp cut-off; inactive means mostly below about 43%; further: 0% is about no effect
CHX counter: counter-screen for Shiga toxin inhibitors: cycloheximide protein synthesis inhibition; cell reporter, cycloheximide protein synthesis inhibition counterscreen; max response, %; 12% of 300,000 active; AID 2314; in the data active means max response mostly above about 13%, no sharp cut-off; inactive means mostly below about 14%; further: read at 38.3 µM for the half of the compounds with a filed dose; 0% is about no effect
Sm TGR inh: inhibitors of Schistosoma mansoni thioredoxin glutathione reductase | Potency, µM (highest dose often 114 µM), for the others: at the highest dose activity change, negative = inhibition, usual class: inhibitors | purified TGR, DTNB reduction, TNB absorbance 405 nm | Q962Y6 | AID 485364 | 3% of 360,000 active; further: potency means the concentration at half of the fitted maximal effect; on the % scale 0 is the no-effect control and ±100 the full control effect; nearly all actives have a fitted effect of over 60% in size
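TGR 20 nM + NADPH 100 uM (dispensed conc.), cpd preinc 15 min RT; start with NADPH (500 uM addition) then DTNB (15 mM addition). Kinetic TNB absorbance, 405 nm filter. Four-parameter Hill fit across titration.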
Pf growth 96h: P. falciparum growth inhibition at 96 hours. 6.9% of 320,000 active. Potency, µM (series often up to 28.7 µM), without a hit: at the highest dose activity change, negative = inhibition, most hits filed as inhibitors. AID 504834. P. falciparum luciferase reporter growth, 96 h; further: potency means the concentration at half of the fitted maximal effect; on the % scale 0 is the no-effect control and ±100 the full control effect
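Two parasite generations (96 h, 37 C, 5% CO2) of compound exposure in infected erythrocytes (0.05% parasitemia, 2% hematocrit). Luciferase-reporter P. falciparum; decreased luminescence indicates inhibited growth, aimed at apicoplast-acting delayed death.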
Pf growth 48h: inhibits P. falciparum growth in the first generation, 48 h. P. falciparum luciferase growth in erythrocytes, 48 h. Potency, µM (highest dose often 28.7 µM), for inactives: top-dose activity change, negative = inhibition, actives largely listed as inhibitors. 5.9% of 310,000 active. AID 504832; further: potency means the concentration at half of the fitted maximal effect; on the % scale 0 is the no-effect control and ±100 the full control effect
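Read-out is firefly luciferase luminescence from an integrated reporter in P. falciparum, so falling signal marks reduced parasite growth. Infected erythrocytes were at 2% hematocrit and 0.1% parasitemia (final) in Albumax-supplemented RPMI 1640.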
NS1 function inh: blocks influenza NS1 protein function; Potency, µM (titrated, usually from 46.1 µM), without a hit: at the highest dose activity, positive = more growth; 0.4% of 270,000 active; AID 2326; calls by dose curve; further: potency means the concentration at half of the fitted maximal effect; actives are rising curves; nearly all actives have a fitted effect of over 50% in size
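Compounds were scored for reversing the slow growth caused by influenza A NS1 in S. cerevisiae, measured by optical density at 600 nm. Assay medium contained 2% galactose at pH 6.0; NS1-free yeast of the same strain were the positive control.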
Active calls of the source: *; ? = inconclusive; · = no result given; [ ] = another dose, or the depositor's remark. The list is not random: actives were taken first. Their share in the collection is about 21%. Unless noted, the call rests on the fitted dose curve; in most records, active means well fitted curve in the direction sought with a large enough effect; inconclusive means small, poorly fitted or top-dose-only effect, or another doubt; inactive means no such curve, though single readings can be large; an effect the other way counts as inactive or inconclusive.

SMILES | Shiga toxin inh | CHX counter | Sm TGR inh | Pf growth 96h | Pf growth 48h | NS1 function inh
CCC1CCCCN1C(=O)CCNS(=O)(=O)c1ccc2c(c1)oc(=O)n2C (centres undefined) | 0 | 8 | 0% | 2.3µM* | ? | -12%
Cc1ccc(C(=O)Nc2ccncc2)cc1S(=O)(=O)N1CCOCC1 | 10 | -1 | 0% | ? | -27% | 7%
C#Cc1ccc([C@@H]2C=C(C(=O)N3CCN(Cc4ccccc4)CC3)O[C@H](OCCCCO)C2)cc1 | 8 | -2 | 13µM* | ? | ? | -6%
O=C1CNC(=O)/C(=C/c2ccco2)N1 | 42 | 21 | -10% | 53% | 357% | ·
O=C(Nc1ccccc1Oc1ccccc1)c1cnccn1 | -7 | 1 | -2% | 1% | ? | -9%
Cc1cc(-c2nc3ncccc3o2)ccc1NC(=O)c1ccc(Cl)cc1 | · | · | 89µM* | · | · | ·
CCC(CC)c1nn2c(=O)cc(COc3ccc(NC(=O)c4ccccc4C)cc3)nc2s1 | · | · | 6% | · | · | ·
COc1ccccc1/C=C/C(=O)N1CCOCC1 | -4 | -1 | -5% | 11% | · | 7%
Cc1cc(C(=O)Nc2ccccc2Cl)n(-c2ccccc2)n1 | -5 | 9 | 1% | 33% | 6% | 0%
NC(=O)c1oc2ccccc2c1NC(=O)c1nc2ccccc2s1 | 99* | 41* | 0% | -72% | 164% | -4%
C=CCNCCCOc1ccc(Cl)cc1Br | -4 | 10 | -6% | ? | -15% | -20%
C=C(C)CNC(=S)N/N=C(\C)c1ccc(Cl)s1 | 15 | 2 | -9% | ? | 12µM* | -18%
C=CCn1c(SCC(=O)NC2CCS(=O)(=O)C2)nnc1-c1cc2c(s1)CCC(CC)C2 (centres undefined) | 63 | 25* | 5% | 37% | 46% | -8%
COc1ccc(C(=O)N2c3ccccc3C=CC2C#N)cc1 (centres undefined) | -9 | 11 | -31% | 15% | 12% | -1%
CCCCNC(=O)CO/N=C(\C)c1cc2ccccc2o1 | 77* | 54* | -8% | -18% | 49% | -10%
O=C(Nc1ccc2c(c1)CCC2)c1ccc(F)c(S(=O)(=O)N2CCOCC2)c1 | 36* | 27* | -18% | ? | 0% | 16%
Cc1cc(-c2ccccc2)cc(-c2ccccc2)[n+]1CCc1ccccc1 | · | · | -5% | 0.52µM* | 0.47µM* | ·
CCOc1ccc(/C(O)=C2/C(=O)C(=O)N(CCOCCO)C2c2cccnc2)cc1 (centres undefined) | -6 | 2 | -32% | 1% | 3% | 2%
Cc1n[nH]c(=S)n(/N=C/c2cccc([N+](=O)[O-])c2)c1=O | -12 | 0 | 12% | ? | 1.7µM* | -5%
O=C(Nc1cccc(-c2csc(Nc3ccccc3)n2)c1)c1cc([N+](=O)[O-])cc(C(F)(F)F)c1 | 27* | 18* | 6% | ? | ? | 23%
O=[N+]([O-])c1ccc(CSc2nnc(SCc3ccccc3)s2)cc1 | 7 | 6 | 4% | 7% | 20% | -7%
O=C(NP(=O)(N1CCOCC1)N1CCOCC1)C1=C(N2CCOCC2)/C(=C\c2ccccc2)CC1 | -3 | -3 | 3.2µM* | 39% | 5% | 4%
C=CCn1cccc(C(=O)Nc2ccc(OC)c(Cl)c2)c1=O | 54* | 24* | -16% | -3% | -4% | -8%
NC(=O)c1oc2ccccc2c1NC(=O)C1CCCCC1 | -15 | 4 | -2% | 7% | -3% | -16%
Nc1nc(Nc2ccccc2)nc2c1ncn2[C@@H]1O[C@H](CO)[C@H](O)[C@H]1O | · | · | · | · | · | -3%
SMILES | Shiga toxin inh | CHX counter | Sm TGR inh | Pf growth 96h | Pf growth 48h | NS1 function inh
O=S(=O)(NC1c2cccc3cccc(c23)C1N1CCN(CCO)CC1)c1ccccc1 (centres undefined) | -14 | -5 | -3% | -24% | 15µM* | 0%
Cc1ccc(NC(=O)CN(C)C(=O)COc2c(Cl)cc(Cl)c3ccc(C)nc23)cc1 | -13 | -3 | -11% | 1.7µM* | 4.1µM* | 10%
O=C(NC1CCCC1)C(c1ccncc1)N(Cc1ccccc1)C(=O)c1ccc(-c2ccccc2)[nH]1 (centres undefined) | 27 | 13* | ? | ? | ? | 2%
COc1ccc(CCNCC(=O)Nc2ccc(C)c(S(=O)(=O)N(C)C)c2)cc1 | -6 | 1 | -16% | ? | -22% | ·
CC1(c2ccc(Cl)cc2)CC(C)(C)N(C(=O)c2ccccc2)c2ccccc21 (centres undefined) | · | · | 10% | · | · | ·
CCOC(=O)c1cnn(-c2cc(C)nc3c(-c4ccccc4)cnn23)c1N | 19 | 16 | -3% | 49% | 8% | -4%
N#Cc1ccccc1/C=C/C(=O)N1CCOCC1 | -4 | 1 | 9% | 182% | 31% | -4%
CCCCc1c(C)c2ccc(OC)c(/C(C)=N\O)c2oc1=O | 35 | 19* | -28% | 24% | 17% | 4%
CCc1ccc(NC(=O)c2ccc(F)c(S(=O)(=O)NCCc3ccc(OC)c(OC)c3)c2)cc1 | · | · | -5% | · | · | ·
CC(C)OCCCN1C(=O)c2[nH]nc(-c3ccccc3O)c2C1c1cccc(Cl)c1 (centres undefined) | -15 | -2 | -11% | -20% | 4.1µM* | ·
O=[N+]([O-])c1cccc(/C=N/n2c(-c3cccnc3)n[nH]c2=S)c1 | -12 | -5 | -18% | 39% | 13% | ?
Cc1cc(C)c2nc(C)cc(N/N=C/c3ccc(O)cc3)c2c1 | -10 | -12 | 1% | -2% | 0.13µM* | -15%
COc1ccc2c(C)c(CC(=O)NCCc3ccccc3)c(=O)oc2c1OC | · | · | 8% | · | · | ·
O=C(Cc1ccccc1F)OCN1C(=O)c2ccccc2C1=O | 8 | 10 | -22% | ? | 4% | -3%
CCC(=O)N1CCc2cc(Br)cc(S(=O)(=O)N3CCCC(C(=O)Nc4cc(C)ccc4OC)C3)c21 (centres undefined) | · | · | 9% | · | · | ·
O=C(/C=C/c1ccc(OCCCF)cc1)N1CCOCC1 | 66* | 30* | ? | 82% | 97% | 2%
C=CCOc1ccc(/C(O)=C2\C(=O)C(=O)N(CCN(C)C)C2c2cccs2)cc1 (centres undefined) | 62* | 40 | ? | 26% | 19% | 11%
Cc1ccccc1C(=O)c1cccn1CC(=O)NCc1ccccc1Cl | 50* | 22* | -5% | ? | 17% | -6%
COCCNC(=O)/C(C#N)=C/C=C/c1ccccc1 | 43 | 17* | ? | ? | 13µM* | ·
COCCNC(=O)/C(C#N)=C/c1ccccc1Br | 12 | 13 | -10% | 16% | 0% | -36%
COc1ccc(-c2cc3ncc(-c4ccccc4)c(N)n3n2)cc1 | 61* | 36* | -3% | -48% | 211% | -2%
O=C(O)CCCN1C(=O)C2C3CC(C2C1=O)C1C(c2ccccc2)c2sc(=O)n(-c4ccccc4)c2SC31 (centres undefined) | 16 | -4 | -9% | ? | ? | ·
Cc1cc(N)n2ncc(-c3ccc(F)cc3)c2n1 | 68* | 50* | -11% | 137% | · | 2%
CCC1(C)Cc2c(sc(NC(=S)NC(=O)c3ccccc3)c2C#N)CO1 (centres undefined) | -1 | 11 | ? | 57% | 25% | 8%
CCCCN(Cc1ccccc1)S(=O)(=O)c1ccc2c(c1)CCN2C(=O)C1CCC1 | · | · | 1% | · | · | ·
